Experimental data published in PubChem BioAssay (EPA / NIEHS).
Inconclusive results are not listed. Calls of active or inactive are those of the source. The calls were made as follows: active = hit-call score of the fitted dose curve at least 0.9, where 1 is the maximum; inconclusive = response in the unintended direction; inactive = score below 0.9.

Assay: Tanguay_ZF_120hpf_PE_legacy: (Legacy) Oregon State University Tanguay Lab 120 Hour Post-fertilization zebrafish Assay for Pericardial Edema (AID 2283640);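 as to AC50: potency for increased incidence of pericardial edema versus DMSO baseline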
Method: Tanguay_ZF_120hpf_legacy is a whole embryo, multiplexed endpoint assay using zebrafish larvae exposed for 120 hours post fertilization on a 96-well plate.Tanguay_ZF_120hpf_PE_legacy is one of one assay component(s) measured or calculated from the Tanguay_ZF_120hpf_legacy assay. It is designed to make measurements of zebrafish development as detected with brightfield microscopy of developing zebrafish embryos.Data from the assay component Tanguay_ZF_120hpf_PE_legacy was analyzed into 1 assay endpoints. This assay endpoint, Tanguay_ZF_120hpf_PE_legacy, was analyzed in the positive analysis fitting direction relative to DMSO as the negative control and baseline of activity. Using a type of morphology reporter, gain-of-signal activity can be used to understand changes in developmentals as they relate to the whole embryo. To generalize the intended target to other relatable targets, this assay endpoint is annotated to the zebrafish development intended target family, where the subfamily is embryonic morphogenesis.
Zebrafish husbandry: Tropical 5D wild-type adult zebrafish were housed in at an approximate density of 1000 per 100 gallon tank at the Sinnhuber Aquatic Research Laboratory, Oregon State University, Corvallis, OR. Each tank was kept at standard laboratory conditions of 28C on a 14-h light/10-h dark photoperiod in fish water consisting of reverse osmosis water supplemented with a commercially available salt (Instant Ocean). Spawning funnels were placed into the tanks the night prior, and embryos were collected and staged. […] Ten microliters of each row of dilution plate 2 was added to 2 exposure plates. The final DMSO concentration used was 0.64% (vol/vol). Thirty-two embryos were also exposed to 5uM trimethyltin chloride (positive control). Plates were sealed to prevent evaporation and foil covered to reduce light exposure and kept in a 28C incubator. Embryos were statically exposed until 120 hpf. At 24 hpf, embryos were assessed for photomotor response using a custom photomotor response analysis tool (PRAT) and for developmental toxicity endpoints (MO24: mortality at 24 hpf, DP: developmental progression, SM: spontaneous movement, and NC: notochord distortion). At 120 hpf, locomotor activity was measured using Viewpoint Zebralab and assessed for 18 endpoints. Zebrafish acquisition and analysis program (ZAAP), a custom program designed to inventory, acquire, and manage zebrafish data, was used to collect developmental endpoints as either present or absent (i.e., binary responses were recorded). If mortality occurred for an embryo (at either 24 or 120 hpf), the non-mortality endpoints were not measured.
For `Cc1ccc(O)c(C)c1`, the outcome was “inactive”. With `CC(C)(O)C(=O)Nc1ccc([N+](=O)[O-])c(C(F)(F)F)c1` the AC50 was 23.2 µM (active). With `CCOCCOC(C)=O` the outcome was “inactive”. For `CCCN(CCC)N=O`, the outcome was “inactive”. With `O=NN(c1ccccc1)c1ccccc1` the outcome was “inactive”. With `O=C(O)C(F)(F)C(F)(F)C(F)(F)C(F)(F)C(F)(F)C(F)(F)C(F)(F)C(F)(F)F` the outcome was “inactive”. In the case of `ClC1=C(Cl)[C@]2(Cl)[C@@H]3[C@H]4C[C@H]([C@@H]5O[C@H]45)[C@@H]3[C@@]1(Cl)C2(Cl)Cl`, the AC50 is reported as 39 µM (active). With `C[C@]12CCC(=O)C=C1CC[C@@H]1[C@@H]2CC[C@]2(C)C(=O)CC[C@@H]12` the AC50 was 36.3 µM (active). For `NS(=O)(=O)C(F)(F)C(F)(F)C(F)(F)C(F)(F)C(F)(F)C(F)(F)C(F)(F)C(F)(F)F`, the outcome was “inactive”. For `CN(C)CCO`, the outcome was “inactive”. For `c1ccc(-c2ccccc2)cc1`, the outcome was “inactive”. In the case of `Cc1cccc([N+](=O)[O-])c1`, the outcome is reported as “inactive”. For `Oc1ccc(C(c2ccc(O)cc2)(C(F)(F)F)C(F)(F)F)cc1`, the AC50 was 37.7 µM (active). In the case of `CCOP(=S)(OCC)SCSC(C)(C)C`, the outcome is reported as “inactive”. In the case of `Nc1ccc(-c2ccc(N)cc2)cc1`, the outcome is reported as “inactive”. For `Nn1cnnc1`, the outcome was “inactive”. For `CC(C)(c1ccccc1)c1ccc(O)cc1`, the outcome was “inactive”. For `C=CC(=O)NCNC(=O)C=C`, the outcome was “inactive”. With `ClC1=C(Cl)[C@]2(Cl)[C@@H]3[C@@H](Cl)[C@H]4O[C@H]4[C@@H]3C1(Cl)C2(Cl)Cl` the outcome was “inactive”. With `N#Cc1ccc(N(CC(N)=O)CC(F)(F)F)cc1C(F)(F)F` the outcome was “inactive”. In the case of `O=C(N[C@H]1CN2CCC1CC2)c1cc2ccoc2cn1`, the outcome is reported as “inactive”. In the case of `CCCCCCCCOC(=O)c1ccccc1C(=O)OCCCCCCCC`, the outcome is reported as “inactive”. For `Cc1ccccc1CO[C@@H]1C[C@@]2(C(C)C)CC[C@]1(C)O2`, the outcome was “inactive”. For `CCCCCCCCCC[N+](C)(C)CCCCCCCCCC`, the outcome was “inactive”. For `COS(=O)(=O)OC`, the outcome was “inactive”. With `CC(C)C(=O)OCC(C)(C)C(OC(=O)C(C)C)C(C)C` (stereo not given) the AC50 was 28.8 µM (active). In the case of `Cc1ccccc1O`, the outcome is reported as “inactive”. With `CCOC(=O)C(O)(c1ccc(Cl)cc1)c1ccc(Cl)cc1` the outcome was “inactive”. For `Clc1ccc(Cl)cc1`, the outcome was “inactive”. For `CCC(C)c1cc([N+](=O)[O-])cc([N+](=O)[O-])c1O` (stereo not given), the outcome was “inactive”. With `Clc1ccc(C(c2ccccc2Cl)C(Cl)(Cl)Cl)cc1` (stereo not given) the outcome was “inactive”. With `CCC(C)(CC)c1cc(NC(=O)c2c(OC)cccc2OC)on1` the outcome was “inactive”. With `COc1ccc(O)c(C(C)(C)C)c1` the outcome was “inactive”. For `CO/C=C(/C(=O)OC)c1ccccc1COc1cccc(C(F)(F)F)n1`, the AC50 was 2.43 µM (active). In the case of `O=C(NC(=O)c1cc(F)c(F)cc1Cl)Nc1cc(F)ccc1N1CCC(C(=O)O)CC1`, the outcome is reported as “inactive”. With `CCCCCCOC(=O)c1ccccc1C(=O)OCCCCCC` the outcome was “inactive”. For `C=CC(N)=O`, the outcome was “inactive”. With `CCC(C)(c1ccc(O)cc1)c1ccc(O)cc1` the AC50 was 43.4 µM (active). With `ClC(Cl)=C(c1ccc(Cl)cc1)c1ccc(Cl)cc1` the outcome was “inactive”. In the case of `CC1=C2C[C@H]3[C@@H](CC=C4C[C@@H](O)CC[C@@]43C)[C@@H]2CC[C@]12O[C@@H]1C[C@H](C)CN[C@H]1[C@H]2C`, the AC50 is reported as 20.2 µM (active).
